“And” between values parts separate entries of the source, which are not always exact repeats. Identical values can stand only once. A structure can be active in one record and inactive in another. The source made the active and inactive calls. The calls were made as follows: active = hit-call score of the fitted dose curve at least 0.9, where 1 is the maximum; inactive = score below 0.9.
How the values were obtained:
Conditions in all cases: mRNA level, 48 h; actives raise or lower the signal
[1] = read-out: growth arrest and DNA damage 45 (GADD45G), GADD45G (gene 10912); test: LTEA_HepaRG_GADD45G: Life Technologies and Expression Analysis (LTEA) Assay for growth arrest and DNA damage 45 (GADD45G) using HepaRG (AID 2283499)
How it was run: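 Concentration-response in HepaRG: 48 h dosing, 0.5% DMSO, highest level 100 uM. GADD45G expression by qRT-PCR, normalised to endogenous controls; bidirectional fit to DMSO.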

[2] = read-out: Glutamate-cysteine ligase regulatory (GCLM), GCLM (gene 2730); test: LTEA_HepaRG_GCLM: Life Technologies and Expression Analysis (LTEA) Assay for Glutamate-cysteine ligase regulatory (GCLM) using HepaRG (AID 2283500)
How it was run: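 In this multiplexed HepaRG gene-expression assay, GCLM mRNA change after 48 h treatment (8 concentrations, max 100 uM) was scored against DMSO by bidirectional curve fitting.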

[3] = read-out: Glutathione S-transferase M3 (GSTM3), GSTM3 (gene 2947); test: LTEA_HepaRG_GSTM3: Life Technologies and Expression Analysis (LTEA) Assay for Glutathione S-transferase M3 (GSTM3) using HepaRG (AID 2283501)
How it was run: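 Expression of GSTM3 is determined by qRT-PCR in human liver HepaRG cells treated 48 h with an 8-point half-log range from 100 uM in 0.5% DMSO.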

[4] = read-out: Heat shock 70 kDa protein 1 (HSPA1A), gene 3303; test: LTEA_HepaRG_HSPA1A: Life Technologies and Expression Analysis (LTEA) Assay for Heat shock 70 kDa protein 1 (HSPA1A) using HepaRG (AID 2283502)
How it was run: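 An oxidative-stress marker readout: HepaRG cells treated 48 h in duplicate with an eight-point series (highest 100 uM) had HSPA1A mRNA quantified by TaqMan qRT-PCR. Activity was fitted in both directions using 0.5% DMSO as baseline.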

[5] = read-out: Hypoxia-inducible factor 1-alpha (Homo sapiens) (UniProt Q16665); test: LTEA_HepaRG_HIF1A: Life Technologies and Expression Analysis (LTEA) Assay for Hypoxia-inducible factor 1 (HIF1A) Trancription factor using HepaRG (AID 2283503);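 also: HIF1A transcript by TaqMan qRT-PCR normalized to ACTB GAPDH and POLR2A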
How it was run: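 Gain- or loss-of-signal HIF1A mRNA changes are fitted against a DMSO baseline. HepaRG cultures receive eight concentrations, highest 100 uM, for 48 h in serum-free induction medium with 0.5% DMSO.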

[6] = read-out: 3-Hydroxy-3-Methylglutaryl-CoA Synthase 2 (HMGCS2), HMGCS2 (gene 3158); test: LTEA_HepaRG_HMGCS2: Life Technologies and Expression Analysis (LTEA) Assay for 3-Hydroxy-3-Methylglutaryl-CoA Synthase 2 (HMGCS2) using HepaRG (AID 2283504)
How it was run: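 This steatosis marker was read as HMGCS2 mRNA change in HepaRG cells treated 48 h with up to 100 uM chemical. Normalisation used housekeeping genes; activity in either direction was fitted relative to 0.5% DMSO vehicle.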

[7] = read-out: HGF (gene 3082); test: LTEA_HepaRG_HGF: Life Technologies and Expression Analysis (LTEA) Assay for Hepatocyte Growth Facto (HGF) using HepaRG (AID 2283505)
How it was run: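 Using HepaRG monolayers kept in 0.5% DMSO, chemicals were tested in duplicate over eight half-log concentrations from 100 uM for 48 h. Endpoint: HGF mRNA change relative to DMSO, normalized to ACTB/GAPDH/POLR2A.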

[8] = read-out: Insulin Like Growth Factor 1 (IGF1), IGF1 (gene 3479); test: LTEA_HepaRG_IGF1: Life Technologies and Expression Analysis (LTEA) Assay for Insulin Like Growth Factor 1 (IGF1) using HepaRG (AID 2283506)
How it was run: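 Endpoint: IGF1 mRNA change by qRT-PCR, housekeeping-normalized, fitted bidirectionally relative to 0.5% DMSO vehicle. Human HepaRG cells were treated 48 h in serum-free induction medium, eight half-log concentrations topping at 100 uM.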

[9] = read-out: Intercellular Adhesion Molecule 1 (ICAM1), ICAM1 (gene 3383); test: LTEA_HepaRG_ICAM1: Life Technologies and Expression Analysis (LTEA) Assay for Intercellular Adhesion Molecule 1 (ICAM1) using HepaRG (AID 2283507)
How it was run: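 Using the human liver line HepaRG, compounds are tested in duplicate over 48 h at concentrations up to 100 uM. Expression is determined by TaqMan qRT-PCR, normalized to endogenous controls, and analysed relative to 0.5% DMSO vehicle.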

[10] = read-out: Insulin-like growth factor-binding protein 1 (IGFBP1), IGFBP1 (gene 3484); test: LTEA_HepaRG_IGFBP1: Life Technologies and Expression Analysis (LTEA) Assay for Insulin-like growth factor-binding protein 1 (IGFBP1) using HepaRG (AID 2283508)
How it was run: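 HepaRG, 48 h, 8 conc. (max 100 uM, half-log), duplicates, 0.5% DMSO. Readout: TaqMan qRT-PCR, ACTB/GAPDH/POLR2A normalisation. Fit: bidirectional vs DMSO.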

[11] = read-out: Interleukin 6 (IL6), IL6 (gene 3569); test: LTEA_HepaRG_IL6: Life Technologies and Expression Analysis (LTEA) Assay for Interleukin 6 (IL6) using HepaRG (AID 2283509)
How it was run: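 Changes in IL6 mRNA, up or down relative to 0.5% DMSO controls, were derived from concentration-response curves in human HepaRG cells treated for 48 h at up to 100 uM, with ACTB, GAPDH and POLR2A as normalizers.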

[12] = read-out: Interleukin 6 Receptor (IL6R), IL6R (gene 3570); test: LTEA_HepaRG_IL6R: Life Technologies and Expression Analysis (LTEA) Assay for Interleukin 6 Receptor (IL6R) using HepaRG (AID 2283510);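 as to AC50: differentiated human HepaRG liver cells in serum-free induction medium; TaqMan qRT-PCR signal normalized to ACTB GAPDH and POLR2A housekeeping genes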
How it was run: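 In this HepaRG screen, test chemicals act on cells for 48 h at up to 100 uM (eight half-log points, duplicate wells). IL6R expression is quantified by qRT-PCR after normalization to ACTB, GAPDH and POLR2A, with DMSO as baseline.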

[13] = read-out: Potassium channel subfamily K member 1 (KCNK1), KCNK1 (gene 3775); test: LTEA_HepaRG_KCNK1: Life Technologies and Expression Analysis (LTEA) Assay for Potassium channel subfamily K member 1 (KCNK1) using HepaRG (AID 2283511)
How it was run: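 Human HepaRG cultures receive test chemicals for 48 h in 0.5% DMSO, top concentration 100 uM with half-log dilutions. Induction or suppression of KCNK1 mRNA relative to DMSO is derived by bidirectional fitting of qRT-PCR data.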

[14] = read-out: Keratin 19 (KRT19), KRT19 (gene 3880); test: LTEA_HepaRG_KRT19: Life Technologies and Expression Analysis (LTEA) Assay for Keratin 19 (KRT19) using HepaRG (AID 2283512)
How it was run: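 Readout is qRT-PCR of KRT19 mRNA, normalized to ACTB, GAPDH and POLR2A, from HepaRG cells treated 48 h with eight-point half-log dilutions topping at 100 uM. Activity in either direction is scored relative to 0.5% DMSO vehicle.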

[15] = read-out: JUN Transcription Factor, JUN (gene 3725); test: LTEA_HepaRG_JUN: Life Technologies and Expression Analysis (LTEA) Assay for JUN Transcription Factor using HepaRG (AID 2283513)
How it was run: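 Gene-expression endpoint: JUN mRNA (qRT-PCR, normalized to three reference genes) in HepaRG cultures treated 48 h with chemicals, duplicate wells, 100 uM maximum with half-log dilutions; bidirectional fitting relative to 0.5% DMSO.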

[16] = read-out: Lipase C (LIPC), LIPC (gene 3990); test: LTEA_HepaRG_LIPC: Life Technologies and Expression Analysis (LTEA) Assay for Lipase C (LIPC) using HepaRG (AID 2283514)
How it was run: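 In this multiplexed gene-expression screen, human HepaRG cultures received test chemicals for 48 h across eight concentrations with 100 uM highest, in duplicate. Values reflect LIPC mRNA induction or suppression versus DMSO vehicle, from normalized qRT-PCR.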

[17] = read-out: Lipoprotein lipase (LPL), LPL (gene 4023); test: LTEA_HepaRG_LPL: Life Technologies and Expression Analysis (LTEA) Assay for Lipoprotein lipase (LPL) using HepaRG (AID 2283515)
How it was run: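 Concentration-response testing used half-log steps from 100 uM in 0.5% DMSO on human HepaRG cells, 48 h, duplicate wells. Phenobarbital 1 mM served as induction control; LPL mRNA was normalized to ACTB, GAPDH, POLR2A.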

[18] = read-out: MicroRNA 122 (MIR122), gene 406906; test: LTEA_HepaRG_MIR122: Life Technologies and Expression Analysis (LTEA) Assay for MicroRNA 122 (MIR122) using HepaRG (AID 2283516); also: the transcript read is the microRNA miR-122
How it was run: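 Changes in transcript abundance, up or down relative to 0.5% DMSO vehicle, were scored after 48 h chemical treatment of HepaRG cells (maximum 100 uM). Quantification used TaqMan qRT-PCR normalized to housekeeping genes.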

[19] = read-out: matrix metalloproteinase-10 (MMP10), MMP10 (gene 4319); test: LTEA_HepaRG_MMP10: Life Technologies and Expression Analysis (LTEA) Assay for matrix metalloproteinase-10 (MMP10) using HepaRG (AID 2283517)
How it was run: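 In differentiated HepaRG cultures kept in 0.5% DMSO, test chemicals act for 48 h over an eight-point range with a top dose of 100 uM. Expression is then quantified by TaqMan RT-PCR against ACTB, GAPDH and POLR2A.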

[20] = read-out: MYC, MYC (gene 4609); test: LTEA_HepaRG_MYC: Life Technologies and Expression Analysis (LTEA) Assay for MYC using HepaRG (AID 2283518)
How it was run: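 Expression changes were scored by TaqMan qRT-PCR with ACTB, GAPDH and POLR2A normalization. Cultures in serum-free induction medium received duplicate 8-point concentration series, highest 100 uM, for 48 h; DMSO (0.5%) served as baseline.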

Sequence of Hypoxia-inducible factor 1-alpha (Homo sapiens) (Q16665 whole entry, looked up): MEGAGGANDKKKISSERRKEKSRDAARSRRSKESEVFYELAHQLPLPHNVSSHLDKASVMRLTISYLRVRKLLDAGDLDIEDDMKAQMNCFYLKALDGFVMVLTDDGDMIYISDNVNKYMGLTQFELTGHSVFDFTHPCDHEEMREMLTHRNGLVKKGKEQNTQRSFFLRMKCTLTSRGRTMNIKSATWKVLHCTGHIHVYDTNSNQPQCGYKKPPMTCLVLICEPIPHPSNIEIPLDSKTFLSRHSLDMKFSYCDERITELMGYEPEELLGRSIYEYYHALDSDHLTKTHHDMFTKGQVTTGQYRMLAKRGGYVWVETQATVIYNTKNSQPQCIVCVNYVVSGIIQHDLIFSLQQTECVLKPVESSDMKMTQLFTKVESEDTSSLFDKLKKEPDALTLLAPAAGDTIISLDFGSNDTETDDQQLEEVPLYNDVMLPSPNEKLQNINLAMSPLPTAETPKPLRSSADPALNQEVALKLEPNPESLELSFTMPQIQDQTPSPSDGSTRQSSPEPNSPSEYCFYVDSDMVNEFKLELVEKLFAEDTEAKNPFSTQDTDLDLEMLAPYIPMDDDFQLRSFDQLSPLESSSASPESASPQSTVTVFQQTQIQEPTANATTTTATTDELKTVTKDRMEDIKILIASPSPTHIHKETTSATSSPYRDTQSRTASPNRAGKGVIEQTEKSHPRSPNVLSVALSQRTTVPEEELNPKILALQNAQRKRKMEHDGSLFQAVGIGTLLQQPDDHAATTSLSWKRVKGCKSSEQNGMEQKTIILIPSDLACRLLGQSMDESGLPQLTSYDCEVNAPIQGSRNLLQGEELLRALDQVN

CCCCOCCOCCO
outcome [1]: inactive
outcome [2]: inactive
outcome [3]: inactive
outcome [4]: inactive
outcome [5]: inactive
outcome [6]: inactive
outcome [7]: inactive
outcome [8]: inactive
outcome [9]: inactive
outcome [10]: inactive
outcome [11]: inactive
outcome [12]: inactive
outcome [13]: inactive
outcome [14]: inactive
outcome [15]: inactive
outcome [16]: inactive
outcome [17]: inactive
outcome [18]: inactive
outcome [19]: inactive
outcome [20]: inactive

C=C(C)C(N)=O
outcome [1]: inactive
outcome [2]: inactive
outcome [3]: inactive
outcome [4]: inactive
outcome [5]: inactive
outcome [6]: inactive
outcome [7]: inactive
outcome [8]: inactive
outcome [9]: inactive
outcome [10]: inactive
outcome [11]: inactive
outcome [12]: inactive
outcome [13]: inactive
outcome [14]: inactive
outcome [15]: inactive
outcome [16]: inactive
outcome [17]: inactive
outcome [18]: inactive
outcome [19]: inactive
outcome [20]: inactive

C#C[C@]1(O)CC[C@H]2[C@@H]3CCc4cc(O)ccc4[C@H]3CC[C@@]21C
outcome [1]: inactive
outcome [3]: inactive
outcome [4]: inactive
outcome [5]: inactive
outcome [6]: inactive
outcome [7]: inactive
outcome [8]: inactive
outcome [9]: inactive
outcome [10]: inactive
outcome [11]: inactive
outcome [12]: inactive
outcome [13]: inactive
outcome [14]: inactive
outcome [15]: inactive
outcome [16]: inactive
outcome [17]: inactive
outcome [18]: inactive
outcome [19]: inactive
outcome [20]: inactive

COC(=O)c1ccc(C(=O)OC)cc1
outcome [1]: inactive
outcome [2]: inactive
outcome [3]: inactive
outcome [4]: inactive
outcome [5]: inactive
outcome [6]: inactive
outcome [7]: inactive
outcome [8]: inactive
outcome [9]: inactive
outcome [10]: inactive
outcome [11]: inactive
outcome [12]: inactive
outcome [13]: inactive
outcome [14]: inactive
outcome [15]: inactive
outcome [16]: inactive
outcome [17]: inactive
outcome [18]: inactive
outcome [19]: inactive
outcome [20]: inactive

CC/C(=C(\c1ccccc1)c1ccc(OCCN(C)C)cc1)c1ccccc1
AC50 [1]: 90.5 µM (active)
outcome [1]: inactive
AC50 [2]: 74 µM (active) and 50 µM (active)
outcome [3]: inactive
AC50 [4]: 74.8 µM (active) and 76.4 µM (active)
AC50 [5]: 82 µM (active)
outcome [5]: inactive
AC50 [6]: 66 µM (active)
outcome [6]: inactive
outcome [7]: inactive
AC50 [8]: 84.6 µM (active)
outcome [8]: inactive
AC50 [9]: 85.1 µM (active) and 99.2 µM (active)
AC50 [10]: 65.9 µM (active) and 57 µM (active)
AC50 [11]: 71.4 µM (active) and 92.3 µM (active)
AC50 [12]: 93.4 µM (active)
outcome [12]: inactive
AC50 [14]: 11.2 µM (active)
outcome [14]: inactive
AC50 [15]: 74.6 µM (active) and 89.2 µM (active)
AC50 [16]: 93.9 µM (active)
outcome [16]: inactive
AC50 [17]: 76.5 µM (active)
outcome [17]: inactive
outcome [18]: inactive
AC50 [19]: 75 µM (active) and 50 µM (active)
AC50 [20]: 85.6 µM (active)
outcome [20]: inactive

O=C(c1ccc(OCCN2CCCCC2)cc1)c1c(-c2ccc(O)cc2)sc2cc(O)ccc12
outcome [1]: inactive
outcome [2]: inactive
outcome [3]: inactive
AC50 [4]: 88.1 µM (active)
AC50 [6]: 3.14 µM (active)
outcome [7]: inactive
AC50 [8]: 78.3 µM (active)
AC50 [9]: 71 µM (active)
AC50 [10]: 75.6 µM (active)
AC50 [11]: 75.9 µM (active)
outcome [12]: inactive
outcome [13]: inactive
outcome [14]: inactive
AC50 [15]: 82.6 µM (active)
outcome [16]: inactive
AC50 [17]: 80.4 µM (active)
outcome [18]: inactive
AC50 [19]: 78.7 µM (active)
outcome [20]: inactive

C[C@]12CC[C@@H]3c4ccc(O)cc4CC[C@H]3[C@@H]1CC[C@@H]2O
outcome [1]: inactive
outcome [2]: inactive
outcome [3]: inactive
outcome [4]: inactive
outcome [6]: inactive
outcome [7]: inactive
AC50 [8]: 31.2 µM (active)
outcome [9]: inactive
outcome [10]: inactive
outcome [11]: inactive
outcome [12]: inactive
outcome [13]: inactive
outcome [14]: inactive
outcome [15]: inactive
outcome [16]: inactive
outcome [17]: inactive
outcome [18]: inactive
outcome [19]: inactive
outcome [20]: inactive

— PubChem BioAssay (EPA / NIEHS)
